# This is a sample that favours compounds with a hit; in the whole collection about 1.8% have one here.
# IkB signaling – IkB Signaling. ABC-DLBCL IkBa-CBG/CBR dual luciferase ratio, 4 h; response scale: scaled: untreated 0%, proteasome inhibitor 100%. Potency, µM (doses to about 57.1 µM), for the others: at the highest dose IkBa stabilization activation. 110,000 tested, 0.04% active. AID 445, 2006; active = well fitted curve in the direction sought with a large enough effect in the signal ratio, not every such curve was filed as active; inconclusive = small, poorly fitted or top-dose-only effect, or a change in a side signal; the % refers to the signal ratio;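 also: the direction sought is a rising ratio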
#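 Luminescence ratio of IκBα-fused green versus native red beetle luciferase in OCI-Ly3 cells, 4 h post-doxycycline with compound; red signal alone, scaled from basal (0%) to zero light (-100%), flagged nonspecific or cytotoxic effects.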
# p53ts 32C kill – qHTS Screen for Compounds that Selectively Target Cancer Cells with p53 Mutations: Cytotoxicity of p53ts Cells at the Permissive Temperature; Potency, µM (series often up to 46.1 µM), inactives show top-dose activity change, negative = cytotoxicity, hits mostly cytotoxic; AID 924, 2007; H1299-p53A138V at 32C, ATP luminescence viability, 24 h; 130,000 tested, 0.93% active;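 also: 0% = DMSO and -100% = full killing by reference compound; nearly all actives have a fitted effect of over 55% in size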
#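 Viability by ATPlite luminescence after 24 h compound treatment (up to 46 uM) at the permissive 32C. Cells are H1299 carrying p53 A138V. Scale runs from DMSO basal to 100 uM tamoxifen as full kill; AC50 from Hill fits.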
# Peg3 imprint – qHTS Assay for Compounds that Induce Erasure of Genomic Imprints; mouse ES Peg3-LacZ reporter, beta-gal luminescence, 40 h; Potency, µM (doses to about 60.7 µM), without a hit: at the top dose activity change, positive = activation, actives largely listed as activators; 110,000 tested, 0.02% active; AID 1948, 2009
#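 Imprint erasure is scored as LacZ activity from the silenced maternal Peg3 allele in feeder-free female ES cells cultured 40 h with LIF. Luminescence is normalized to in-plate negative controls and fitted to the Hill equation.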
# p53ts 39C tox – qHTS Screen for Compounds that Selectively Target Cancer Cells with p53 Mutations: Cytotoxicity of p53ts Cells at the Nonpermissive Temperature; H1299-p53A138V viability at 39C, ATP luminescence, 24 h; Potency, µM (series often up to 46.1 µM), without a hit: at the highest dose activity change, negative = cell killing, usual class: cytotoxic; 130,000 tested, 1.5% active; AID 902, 2007; also: % is scaled to controls: 0 for no effect and ±100 for the full control effect; nearly all actives have a fitted effect of over 55% in size
# Numbers without * were called inactive; ? = inconclusive; . = no result shown; ! = not active in a repeat; [ ] = another dose, or the depositor's remark. Unless noted, calls follow the shape of the dose curve; as a rule, active = well fitted curve in the direction sought with a large enough effect; inconclusive = small, poorly fitted or top-dose-only effect, or another doubt; inactive = no such curve, though single readings can be large; an effect the other way counts as inactive or inconclusive. Potency is read from the fitted curve at half-maximal effect.
SMILES,IkB signaling,p53ts 32C kill,Peg3 imprint,p53ts 39C tox
CCCCC(=O)Oc1ccc2oc(-c3ccc(OC)cc3)cc(=O)c2c1,?,?,-35%[10.9 µM],6.3µM*
CCc1cc2c(=O)c(-c3ccc4c(c3)OCCO4)coc2cc1OC(=O)c1ccco1,-2%,5µM*,-37%,7.9µM*
Oc1ccc(O)cc1,2%,-2%,10µM*,12%
COc1ccccc1OCCCn1c(C2CC(=O)N(c3ccccc3Cl)C2)nc2ccccc21 (stereo not drawn),?,-17%,-12%[10.9 µM],-21%
COc1ccc(CCNC(=O)Cn2c(=O)c3cccn3c3ccc(F)cc32)cc1OC,0%,5%,-12%[10.9 µM],12%
COc1ccc(-c2cn3cccnc3n2)cc1NC(=O)Nc1cc(C)ccc1C,?,16µM*,-19%[10.9 µM],?
CC(=O)Nc1cccc(-c2nnc(SCC(=O)c3cc([N+](=O)[O-])ccc3Cl)o2)c1,?,?,-27%[10.9 µM],13µM*
CCC(Sc1nc2n[nH]c(C)c2c(=N)n1-c1ccc(Br)cc1)C(=O)N(CC)CC (stereo not drawn),?,-17%,10%[10.9 µM],-26%
O=C(Nc1ccc(C(=O)OCc2cc(=O)n3c4c(sc3n2)CCCC4)cc1)c1ccc(Cl)cc1,3%,0%,5%[10.9 µM],0%
CCOc1ccc(/C=C/c2nc3ccccc3n2S(=O)(=O)c2ccc(Br)cc2)cc1,?,7.9µM*,-14%[10.9 µM],7.9µM*
O=C(Nc1onc2c1CCCC2)c1ccccc1,-1%,?,-48%[10.9 µM],?
c1ncc(-c2ccoc2)c(NC2CC2)n1,-2%[11.4 µM],4%,?,5%
Fc1ccc([C@H]2CCNC[C@H]2COc2ccc3c(c2)OCO3)cc1,?,32µM*,-33%,10µM*
CCNC(=O)CC1C(=O)N(c2ccc(F)cc2)C(=O)N1CCOC (stereo not drawn),2%,-1%,-6%[10.9 µM],-7%
Cc1cc(C)cc(OCC(=O)NCCN2CCOCC2)c1,-1%,-8%,-5%,-2%
Cc1ccccc1C(=O)N1CCCCC1CCN1CCCCC1 (stereo not drawn),?,1%,-13%[10.9 µM],-25%
COc1ccc2oc(-c3ccc(O)cc3)cc(=O)c2c1,0%[11.4 µM],5µM*,-87%,7.9µM*
Cc1ccc(CNC(=O)C(C)n2ccc3cc(S(=O)(=O)N4CCCC4)ccc32)cc1 (stereo not drawn),?,-6%,-7%[10.9 µM],-23%
C=CCNC(=O)c1ccc(OC)cc1OC,-2%,-2%,-11%,-5%
O=C(CSc1nnc(-c2ccccc2F)o1)Nc1ccccc1Cl,8%,?,11%[10.9 µM],13µM*
CCN(c1ccccc1)S(=O)(=O)c1nnc(NC(=O)c2cccs2)s1,-144%,1µM*,-85%[10.9 µM],1.3µM*
CCCc1oc2ccc(NS(=O)(=O)c3ccc(OC)cc3)cc2c1C(=O)OCC,?,-2%,-23%[10.9 µM],?
CCOC(=O)c1ccccc1NC(=O)CSc1nc2ccccc2o1,-2%,-4%,-70%,-17%
CC(C)CCNC(=O)[C@@H](c1ccccc1)N1Cc2ccccc2C1=O,-1%,8%,-4%[10.9 µM],-13%
O=C(NCc1cccc(F)c1)c1ccc(NC(=O)c2nsc3ccccc23)cc1,?,11µM*,7%[10.9 µM],10µM*
SMILES,IkB signaling,p53ts 32C kill,Peg3 imprint,p53ts 39C tox
CCOC(=O)C1=C(CN2CCN(c3cc(C)ccc3C)CC2)NC(=O)NC1c1ccccc1 (stereo not drawn),?,1%,-14%[10.9 µM],?
C[C@]12CC[C@H](O)CC1=CC[C@H]1[C@@H]2CC[C@@]2(C)C(N(CCO)CCO)CC[C@@H]12 (stereo partly drawn),.,.,3%[10.9 µM],.
CN(C)c1ccc(-c2nc(NC3CCNCC3)c3ccccc3n2)cc1,0%[11.4 µM],?,-45%,10µM*
NC(=O)Nc1nc2ccccc2[nH]1,-1%,10%[1.84 µM],4%,6%
Cc1cc(NC(=O)c2ccc3c(c2)OCCO3)no1,5%,1.6µM*,-88%,2µM*
Cc1cccc(C(=O)Nc2nc3c(s2)CCCC3)c1,?,10µM*,-28%[10.9 µM],13µM*
O=C(NCc1cccs1)c1ccc(CSc2nc3cccnc3n2Cc2ccccc2)cc1,.,-11%,.,.
O=S(=O)(Nc1cccc(-c2ccc(N3CCCCCC3)nn2)c1)c1ccc(F)cc1,-1%,?,-9%[10.9 µM],-35%
Cc1ccc(C(=O)Nc2cccc(C(=O)O)c2)cc1S(=O)(=O)N1CCCCC1,2%,13µM*,-90%,?
O=c1cc(-c2cccc(O)c2)oc2cc(O)ccc12,-1%[11.4 µM],-15%,-36%,-22%
CCn1cc2nc(SCc3ccc(F)cc3)n(Cc3ccc(Cl)cc3)c(=O)c2n1,?,-4%,-12%[10.9 µM],13µM*
COc1cc2ccccc2cc1C(=O)Nc1ccc(N2CCN(C)CC2)cc1,0%,?,-25%,13µM*
O=C(CSc1nc2scc(-c3ccco3)c2c(=O)n1-c1ccccc1)NCC1CCCO1 (stereo not drawn),7.9µM*,3%,-40%,9%
CCCCCCCCCCCCCCCCOC[C@@H](COCC(F)(F)F)OP(=O)(O)OCO,-6%,.,.,.
Cc1ccc(N2CCN(C(=O)c3c(C)oc4ncnc(N5CCCCC5)c34)CC2)c(C)c1,?,15%,15%[10.9 µM],20µM*
Cc1cccc(NC(c2cccc(Cl)c2)c2ccc3cccnc3c2O)n1 (stereo not drawn),?,-24%,-30%[10.9 µM],13µM*
Cc1ccc(-n2nc3c(=O)n(CC(=O)NC(C)C)nc(C)c3c2C)cc1,2%,5%,8%[10.9 µM],?
Cc1ccc(NS(=O)(=O)c2ccc3oc(=O)c4ncn(C)c4c3c2)cc1C,?,?,-4%[10.9 µM],?
CCOc1ccccc1CNc1ncnc2onc(-c3ccc(F)cc3)c12,-1%,8%,-8%[10.9 µM],10%
COc1ccc(-c2cn3cccnc3n2)cc1NC(=O)c1c(F)cccc1F,5%,3%,-8%[10.9 µM],-26%
COc1ccc2c(c1)[n+]([O-])c(/C(C)=N/NC(N)=S)c(C)[n+]2[O-],1%[11.4 µM],6%[9.22 µM],.,3%[9.22 µM]
COc1cccc(NC(=O)CSc2nnc(-c3ccc(C)cc3)o2)c1,11%,-22%,-85%,?
FC(F)(F)c1cccc(N2CCN(c3nc4ccccc4n4cnnc34)CC2)c1,?,-2%,-8%[10.9 µM],16µM*
CCN(c1ccccc1)c1ncnc2c1cnn2-c1ccc(OC)cc1,?,?,-5%[10.9 µM],13µM*
CCOc1ccc(C(=O)NCC2CCCO2)cc1 (stereo not drawn),-1%,-9%,-25%,3%

# Screens from PubChem BioAssay.
